In PubChem BioAssay AID802 (Columbia University Molecular Screening Center, 2007) one finds inhibition data, which are given here for 100 compounds.

Molecules are shown by their SMILES. Screen size: about 95,000 compounds; about 460 (0.48%) were called active. Shown is part of a subset that was picked to be rich in actives. Unmarked numbers belong to inactive results.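 Rule for the calls: active = inhibition above the batch mean plus 3 SD, with images confirmed as a hit by eye (cut at about 37% in these data); inconclusive = inhibition above that limit but hit not confirmed in images; inactive = inhibition not above that limit.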

This test is described as follows: inhibitors of TNFa-induced VCAM1 expression, primary screen, imaging, HUVEC, TNFa stimulus, immunofluorescence (AID 802).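 Note: 0% = TNF-stimulated DMSO wells and 100% = unstimulated control wells.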 The settings on record: HUVEC TNFa-induced VCAM-1 immunofluorescence, high-content imaging; at 2 µM; stronger effect = higher value.
The inhibition is the drop in the measured response relative to a control, in per cent. As to `O=C1CSC(c2cccc(F)c2)N1c1ccc(O)cc1` (stereo not given), the inhibition is -1.8%.
The figure for `Cc1cc(C)cc(OCC(=O)Nc2nc3ccc([N+](=O)[O-])cc3s2)c1` is 21.3%; for `c1ccc(-n2nnnc2NC2CCCCCC2)cc1` it is -15.1%.
Under `COC(=O)C(NC(=O)c1ccc(OC)cc1)(Nc1ncc(S(=O)(=O)c2ccc([N+](=O)[O-])cc2)s1)C(F)(F)F` (stereo not given) stands -3.1%; under `CCCNC(=S)NC1CC2CCCC(C1)N2CC(C)C` (stereo not given), 5.3%; under `COc1cc(CC(=O)NCc2cccs2)cc(OC)c1OC`, 4.1%.
The figure for `COc1ccc2oc(C)c(NC(C)=O)c2c1` is 0.3%; for `O=C(CN1CCSCC1)N/N=C/c1ccc(F)cc1` it is -11.6%.
On to `Cc1cc(C)c2c(-n3cccc3)c(NC(=O)OCc3ccccc3)sc2n1`, for which the inhibition is 25.4%.
Under `Cc1ccccc1CS(=O)(=O)CC1(O)CCN(C(=O)c2cccc(C(F)(F)F)c2)CC1` stands -2%.
Under `Cc1cc(C(F)F)n2nc(C(=O)Nc3ccc(S(=O)(=O)NC45CC6CC(CC(C6)C4)C5)cc3)nc2n1` stands 5.2%; under `O=C(Nc1ccc(Cl)cc1)c1ccsn1`, -10%.
The figure for `O=C(CS(=O)(=O)c1cn(Cc2cccc(F)c2)c2ccccc12)N1CCCCC1` is 50.1% (active); for `Cc1ccccc1NC(=S)Nc1cccc([N+](=O)[O-])c1` it is -16.9%.
For `CCn1c2ccccc2c2cc(NC(=O)C/C(C)=N/NC(=O)c3ccccc3N)ccc21`, the inhibition is 1.3%.
Under `CCn1nccc1C(=O)Nc1ccc(Cl)c(Cl)c1` stands 2.3%; under `COc1ccc(CCN(Cc2cc3cccc(C)c3[nH]c2=O)C(=O)N2CCCC2)cc1OC`, 91.4% (active); under `CCOC(=O)N1CCN(C(=O)CSc2ccc(Cl)cc2)CC1`, -18.1%.
Turning to `CCOC(=O)N1CCN(C(=O)COc2ccc(Br)cc2)CC1`, the inhibition was -1.9%.
Under `CCC(C)(C)n1nnnc1CN1CCN(c2nc3ccc(C)cc3cc2C#N)CC1` stands 3.1%; under `CCOC(=O)C1(S(=O)(=O)c2ccccc2)CCN(Cc2ccccc2)CC1`, -5.9%.
For the compound `CCOc1ccccc1NC(=O)c1cccnc1`, the inhibition is -0.4%.
The figure for `O=S(=O)(NCc1cccnc1)c1ccc(Cl)nc1` is 0.2%; for `COc1ccc(N2CCN(Cc3cc(=O)oc4ccc5ccccc5c34)CC2)cc1` it is 9.8%; for `C=CCn1c(N)c(S(=O)(=O)c2cccs2)c2nc3ccccc3nc21` it is -6.6%.
Under `CC(=O)c1ccc(Oc2cc(C)nc(-n3nc(C)cc3C)n2)cc1` stands 75.8% (active).
Under `COC(=O)c1ccc(S(=O)(=O)N2CCC(c3nc4ccccc4o3)CC2)cc1` stands -1.2%; under `Cc1ccc(F)cc1NC(=O)c1cccc(N(C)C)c1`, -5.6%.
Turning to `O=C(NC(Nc1nc2ccc([N+](=O)[O-])cc2s1)(C(F)(F)F)C(F)(F)F)c1ccccc1`, the inhibition is 88.1% (active).
The figure for `Cc1ccoc1C(=O)Nc1cccc(Oc2ccccc2)c1` is -7.5%; for `Cc1ccc2c(c1)-c1c(ssc1=S)C(C)(C)N2C(=O)CN1C(=O)c2ccccc2C1=O` it is -19.4%; for `COC(=O)C1=C(C(=O)c2ccc(C)cc2)C(c2ccccc2)n2nnnc2N1` (stereo not given) it is 5.8%.
Under `C=CCn1c(N)c(C(=O)OCC(C)C)c2nc3ccccc3nc21` stands 94.4% (active); under `CCN(CC)S(=O)(=O)c1ccc2c3c(cccc13)C(=O)S2`, 8.1%.
In the case of `Nc1cc(=O)nc(SCc2ccccc2)n1Cc1ccco1`, the inhibition is 95% (active).
Under `Cc1ccc(SCC(=O)c2cc(C)c(OC(=S)N(C)C)c(C)c2)cc1` stands 8.8%; under `CCOc1ccc(NC(=O)CCS(=O)(=O)c2ccc3c(c2)CCCN3C(=O)CC)cc1`, 0.8%; under `CCN(CC)CCn1c(=S)[nH]c2ncccc2c1=O`, 11%.
With `Cc1cc2cc3c(cc2nc1SCC(=O)Nc1c(C)cccc1C)CCC3`, the inhibition was 6%.
The figure for `CC(C)=CC(=O)Nc1nnc(-c2ccc(F)cc2)s1` is 6.5%.
Under `O=C(NCCCN1CCOCC1)c1cnn2c(-c3ccccc3)cc(-c3ccccc3)nc12` stands 12%.
The figure for `C/C(=C\C(=O)c1cccnc1)Nc1ccc(C)c(C)c1` is 89.1% (active).
Consider `COc1ccc(C(=O)NN(C)c2nc(-c3ccccc3)cc(C)c2S(C)(=O)=O)cc1`, for which the inhibition is 16.7%.
On to `CCN(CC)c1ccc(/C=N/Nc2nc(C)cc(=O)[nH]2)cc1`, for which the inhibition was 11.9%.
The figure for `CC(CCc1ccccc1)NC(=O)c1ccc(Br)o1` (stereo not given) is 95.4% (active); for `CSCc1cc(N2CCOCC2)nc(SCc2ccc(Cl)cc2Cl)n1` it is 5.1%; for `Cc1ccc(NC(=S)NC2CCCC2)cc1` it is -15%.
With `CC1=NN(Cc2ccccc2)C(=O)/C1=C/c1ccc(N(C)C)cc1`, the inhibition is 3.7%.
Under `COc1ccc(Nc2ncc(C(=O)N3CCN(c4ccccc4OC)CC3)c3ccccc23)cc1` stands 26.1%; under `Cc1cc(C)c2cc(CN(Cc3nnnn3Cc3ccc(F)cc3)C3CCCC3)c(=O)[nH]c2c1`, 1.5%; under `CN(NC(=O)c1ccccc1)c1nc2ccccc2nc1C(F)(F)F`, 11.7%.
Under `c1ccc(CSc2nnc(-c3ccco3)n2Cc2ccccc2)cc1` stands -1.6%; under `FC(F)(F)c1cc(-c2ccco2)nc(NCc2ccc(Cl)cc2)n1`, 9.6%.
The figure for `Cc1cc(=O)oc2cc(OCC3CC(c4ccccc4Cl)=NO3)ccc12` (stereo not given) is 59.7% (active).
Consider `COc1ccc(/C=N\NC(=O)c2sc(N)nc2C)cc1OC`, for which the inhibition is -10.1%.
Under `COc1cccc(CNc2nc3nc4c(c(=O)n3[nH]2)CCC4)c1` stands 15.2%; under `Cc1ccc2nc(SCc3nnc(-c4ccccc4[N+](=O)[O-])o3)c(C#N)cc2c1`, 6%; under `O=c1c([N+](=O)[O-])cc(C(F)(F)F)cn1Cc1cccc(Cl)c1`, 3.2%.
With `Cc1ccc(C)c(N2C(=O)CS/C2=N\NC(=O)c2ccccc2Cl)c1`, the inhibition was 10.4%.
The figure for `COc1cc(/C=N/NC(=O)Nc2ccccc2)ccc1OCCOc1ccccc1C` is 51.1% (active); for `COCCNS(=O)(=O)c1cc(Br)ccc1OC` it is -35.9%.
Under `CN(C)c1ccnc(Oc2ccc(F)cc2)c1C#N` stands -15.3%.
Under `Cc1ccc(/C=N/NC(=O)c2sccc2OCc2ccc(F)cc2)cc1` stands 4%.
For the compound `CCCCCCC12CCC(C(=O)O)(CC1)CC2`, the inhibition was 25.1%.
As to `CCc1ccc(Nc2ncc3c(n2)CC(c2ccco2)CC3=O)cc1` (stereo not given), the inhibition is -20.6%.
Under `CCNC(=O)c1sccc1-n1cccc1` stands 32%; under `CC(C)NC(=O)CSc1nnc(COc2ccccc2Cl)o1`, 6.7%; under `O=C(Nc1ccc(-c2nnc(-c3ccccc3)o2)cc1)c1ccc(Br)o1`, -17.2%.
Turning to `CC(C)(C)c1cc2cccnc2n1Cc1ccccc1`, the inhibition was 9.9%.
Under `Cc1ccc(-c2nn(C(C)(C)C)c3ncnc(N)c23)cc1` stands 40.8% (active); under `O=C(/C=C/c1ccco1)Nc1ccc(Oc2ccccc2)cc1`, 6.5%.
Under `COC(=O)c1cc2nc(-c3ccccc3)cc(C(F)(F)F)n2n1` stands -20.1%; under `S=c1nccc(-c2cc(Cl)sc2Cl)[nH]1`, 2%; under `O=C(c1ccc(Cl)cc1)c1cnc(Nc2ccccc2)s1`, 4.4%.
The figure for `CCOc1ccc(C(=O)NC2CCN(C(=O)Nc3ccccc3OC)CC2)cc1` is -14.1%; for `CCCN(Cc1cc2cccc(C)c2[nH]c1=O)S(C)(=O)=O` it is -13.9%.
Consider `Cc1cccc(N2CCN(S(=O)(=O)c3ccc4[nH]c(=O)c(=O)[nH]c4c3)CC2C)c1` (stereo not given), for which the inhibition was 3.1%.
For `COc1cc2cc(CN(CCN3CCCC3)C(=O)Nc3ccccc3Cl)c(=O)[nH]c2cc1OC`, the inhibition is 28.3%.
Under `CCOC(=O)c1ccc(NC(=O)CS(=O)(=O)c2cn(CC)c3ccccc23)cc1` stands 7%; under `O=C(c1ccc2c(c1)OCCO2)C1CCN(S(=O)(=O)c2cccc(F)c2)CC1`, -12.7%; under `Cc1ccc(C2(C(F)(F)F)N=C3Sc4cc(C)cc(C)c4N3C(=O)N2)cc1` (stereo not given), 7.1%.
The figure for `O=C(Nc1ccccc1)c1ccc2nsnc2c1` is -11.1%; for `CCN(CC)CCN1C(=O)C(=O)/C(=C(/O)c2cnn(-c3ccccc3)c2C)C1c1cccs1` (stereo not given) it is -0.9%.
Take `CC(C)(C)Cc1nnc(NC(=O)c2cc(-c3ccccc3)nc3ccccc23)s1`: the inhibition is -0.7%.
Under `O=[N+]([O-])c1ccc(NCCCN2CCOCC2)c(Cl)c1` stands -2.6%; under `CCOC(=O)C(=O)Nc1nc(-c2ccccc2)c(CC)s1`, 4.9%; under `CC(=O)c1cccc(S(=O)(=O)N2CCC(n3nnc4cc(F)ccc43)CC2)c1`, 54.7% (active).
The figure for `COc1cc(NS(=O)(=O)c2ccc(N/C=C(\C=O)c3nc4cc(Cl)ccc4o3)cc2)nc(OC)n1` is -2.6%; for `COc1ccc(/C=N/Nc2nc3ccccc3o2)cc1OC` it is -32.9%.
Under `CCC(=O)Nc1ccc2nc(C)n(Cc3ccccc3Cl)c(=O)c2c1` stands -5.1%; under `O=C(CSCc1ccccc1Cl)NNC(=O)c1ccccc1`, 2.9%; under `COC(=O)C1=C(Nc2ccc(OC)cc2)C=C(C)C(C(=O)OC)C1c1ccc(C)cc1` (stereo not given), -3.9%.
With `CCc1nnc(NC(=O)CSc2nc3ccccc3c(=O)n2CCCOC)s1`, the inhibition is 1.6%.
Take `Cc1n[nH]c(=S)n1/N=C/c1ccc(Br)o1`: the inhibition was 4.4%.
The figure for `Cc1cc(NC(=O)CSc2nc(C(C)C)nc3sc4c(c23)CCC(C)C4)no1` (stereo not given) is 18.6%; for `CC1(C)CC(CC(=O)O)C(=O)O1` (stereo not given) it is 20.1%.
In the case of `Cc1cc(C)n(-c2nnc(C)n2NC(=O)c2cccc(Cl)c2)n1`, the inhibition was -8.8%.
Under `Cc1ccc(NC(=S)Nc2ncccc2C)c(C)c1` stands 2.5%.
For `CN(CC#CCC(c1ccccc1)c1ccccc1)C(C)(C)C`, the inhibition is 5.2%.
The figure for `COCCn1c(SCc2nnc(-c3ccc(OC)c(OC)c3)o2)nc2sc3c(c2c1=O)CCC3` is -4.9%.
